# Experimental data as given in PubChem BioAssay (EPA / NIEHS).
# Records with an inconclusive call do not appear. Activity calls are given as the source filed them. Rule for the calls: active = hit-call score of the fitted dose curve at least 0.9, where 1 is the maximum; inconclusive = response in the unintended direction; inactive = score below 0.9.
# Target: sheep Cyclooxygenase-1 (Cox1), PTGS1 (gene 443551) (UniProt P05979)
# Assay: NVS_ENZ_oCOX1: NovaScreen (NVS) Enzymatic Assay for sheep Cyclooxygenase-1 (Cox1) (AID 2283239);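 note: actives reduce cyclooxygenase activity so potencies are for inhibitors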
# Procedure, shortened: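 COX1 from ovine seminal vesicles, activity read colorimetrically about 0.66 h after dosing. Primary screen in duplicate at 25 uM; actives retested in concentration series; loss of signal fitted versus DMSO.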
# Sequence of sheep Cyclooxygenase-1 (Cox1), PTGS1 (gene 443551) (P05979 whole entry, looked up): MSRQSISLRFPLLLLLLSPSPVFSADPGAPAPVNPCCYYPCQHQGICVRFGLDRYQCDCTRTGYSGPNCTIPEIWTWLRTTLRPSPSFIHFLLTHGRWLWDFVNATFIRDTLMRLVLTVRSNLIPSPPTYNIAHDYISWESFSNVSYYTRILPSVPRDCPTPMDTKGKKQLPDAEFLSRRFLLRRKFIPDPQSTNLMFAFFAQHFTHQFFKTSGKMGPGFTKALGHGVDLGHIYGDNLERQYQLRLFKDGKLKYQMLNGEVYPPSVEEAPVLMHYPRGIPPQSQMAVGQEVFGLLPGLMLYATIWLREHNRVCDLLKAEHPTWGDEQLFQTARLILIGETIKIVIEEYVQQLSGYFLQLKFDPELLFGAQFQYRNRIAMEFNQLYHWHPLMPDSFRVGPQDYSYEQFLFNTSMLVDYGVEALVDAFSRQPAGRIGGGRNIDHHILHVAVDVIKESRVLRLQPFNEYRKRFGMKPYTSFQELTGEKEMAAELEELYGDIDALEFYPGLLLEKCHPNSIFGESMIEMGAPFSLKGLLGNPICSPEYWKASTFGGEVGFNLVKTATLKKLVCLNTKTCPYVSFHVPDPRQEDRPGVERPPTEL
row,SMILES,outcome
1,CSc1ccc(Oc2ccc(S(N)(=O)=O)cc2CN(C)C)cc1C,inactive
2,C#CC(O)C(CC)CCCC (stereo not drawn),inactive
3,O=[Si]=O,inactive
4,Oc1ccc(O)cc1,inactive

# System: bovine Angiotensin II Receptor Type 2 (AT2), gene 407157
# Assay: NVS_GPCR_bAT2: NovaScreen (NVS) G Protein-Coupled Receptor Assay for bovine Angiotensin II Receptor Type 2 (AT2) (AID 2283240)
# Procedure, shortened: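 Radioligand displacement on bovine cerebellar membranes, 1 hour incubation, filter-based scintillation counting; loss of signal vs DMSO. Duplicate single-point screen at 25 uM, then concentration-response to 50 uM maximum.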
SMILES,outcome,AC50
CCCCc1nc2cccnc2n1Cc1ccc(-c2ccccc2-c2nnn[nH]2)cc1,inactive,–
CCc1cc(C2=C(C(=O)O)N(c3ccccc3C(F)(F)F)S(=O)(=O)c3ccccc32)cc2c1OCO2,–,25 µM (active)
O=C(NS(=O)(=O)/C=C/c1cccs1)c1ccc(F)cc1Br,–,14.5 µM (active)

# System: guinea pig Leukotriene B4 Receptor (LTB4), gene 100379538
# Assay: NVS_GPCR_gLTB4: NovaScreen (NVS) G Protein-Coupled Receptor Assay for guinea pig Leukotriene B4 Receptor (LTB4) (AID 2283247)
# Procedure, shortened: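 Membranes from guinea pig spleen incubated 2 h with radioligand and compound; bound counts measured by filtration and scintillation. Screened first at 25 uM in duplicate, then actives titrated to a 50 uM top concentration relative to DMSO.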
SMILES,AC50,outcome
CCCCc1nc2cccnc2n1Cc1ccc(-c2ccccc2-c2nnn[nH]2)cc1,10.9 µM (active),–
CCc1cc(C2=C(C(=O)O)N(c3ccccc3C(F)(F)F)S(=O)(=O)c3ccccc32)cc2c1OCO2,3.48 µM (active),–
O=Cc1ccccc1C=O,–,inactive
C#CC(O)C(CC)CCCC (stereo not drawn),2.8 µM (active),–
NC=O,–,inactive

# Target: human Serotonin, 5-Hydroxytryptamine Receptor 2A (5HT2A), HTR2A (gene 3356) (UniProt P28223)
# Sequence (P28223 whole entry, looked up): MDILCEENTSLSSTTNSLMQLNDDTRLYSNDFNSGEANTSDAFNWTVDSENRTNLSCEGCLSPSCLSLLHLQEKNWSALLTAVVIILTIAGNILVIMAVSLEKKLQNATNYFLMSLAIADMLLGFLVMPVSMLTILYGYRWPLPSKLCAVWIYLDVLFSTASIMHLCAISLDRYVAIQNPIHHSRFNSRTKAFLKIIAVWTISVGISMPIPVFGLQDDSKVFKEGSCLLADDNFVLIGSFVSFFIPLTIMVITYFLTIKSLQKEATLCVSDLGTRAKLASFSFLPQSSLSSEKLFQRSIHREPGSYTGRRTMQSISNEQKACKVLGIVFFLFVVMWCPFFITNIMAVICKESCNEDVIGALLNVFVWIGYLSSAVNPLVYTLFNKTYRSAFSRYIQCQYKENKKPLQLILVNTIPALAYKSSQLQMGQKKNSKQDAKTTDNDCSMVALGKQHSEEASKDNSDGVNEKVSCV
# Assay: NVS_GPCR_h5HT2A: NovaScreen (NVS) G Protein-Coupled Receptor Assay for human Serotonin, 5-Hydroxytryptamine Receptor 2A (5HT2A) (AID 2283249)
# Procedure, shortened: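 Radioligand displacement on human cortex tissue extract, counted by filtration and scintillation 1.5 h post-dosing. Initial single-concentration screen at 25 uM in duplicate, concentration series in follow-up; DMSO as baseline.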
SMILES,outcome,AC50
C=CCc1ccc(OC)c(OC)c1,inactive,–
CSc1ccc(Oc2ccc(S(N)(=O)=O)cc2CN(C)C)cc1C,–,13.4 µM (active)
CCC(C)N(C)C(=O)c1cc2ccccc2c(-c2ccccc2Cl)n1 (stereo not drawn),inactive,–
CC(N)=O,inactive,–
CC(=O)O,inactive,–
O=C(N[C@@H](c1ccccc1)[C@@H]1CCCCN1)c1cccc(C(F)(F)F)c1Cl,–,25 µM (active)

# System: guinea pig Muscarinic, Peripheral (Mperiperal) Receptor, Non-selective Binding, gene 100379235
# Assay: NVS_GPCR_gMPeripheral_NonSelective: NovaScreen (NVS) G Protein-Coupled Receptor Assay for guinea pig Muscarinic, Peripheral (Mperiperal) Receptor, Non-selective Binding (AID 2283250)
# Procedure, shortened: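 Screened in duplicate at 25 uM, hits retested in concentration series to 50 uM max, using bladder membrane radioligand displacement from guinea pig. Filtration and scintillation counting 1 h post-dose, fitted relative to DMSO.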
SMILES,AC50,outcome
CN(C)CCCN1c2ccccc2Sc2ccc(Cl)cc21,1.66 µM (active),–
CCCC[C@H]1CN(CC2CCOCC2)C(=O)OC12CCN(C1(C)CCN(C(=O)c3c(C)ncnc3C)CC1)CC2,3.04 µM (active),–
O=C(N[C@@H](c1ccccc1)[C@@H]1CCCCN1)c1cccc(C(F)(F)F)c1Cl,–,inactive

# Target: human Serotonin, 5-Hydroxytryptamine Receptor 5A (5HT5A), HTR5A (gene 3361) (UniProt P47898)
# Sequence (P47898 whole entry, looked up): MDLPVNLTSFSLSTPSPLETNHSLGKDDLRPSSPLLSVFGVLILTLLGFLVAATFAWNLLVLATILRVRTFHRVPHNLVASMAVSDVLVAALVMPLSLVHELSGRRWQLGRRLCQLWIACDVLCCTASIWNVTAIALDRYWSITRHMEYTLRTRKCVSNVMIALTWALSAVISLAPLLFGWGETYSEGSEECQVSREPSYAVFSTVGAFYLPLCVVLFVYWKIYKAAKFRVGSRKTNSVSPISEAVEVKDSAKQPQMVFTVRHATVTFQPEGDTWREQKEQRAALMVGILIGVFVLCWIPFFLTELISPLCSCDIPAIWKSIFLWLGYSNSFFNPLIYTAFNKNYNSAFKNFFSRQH
# Assay: NVS_GPCR_h5HT5A: NovaScreen (NVS) G Protein-Coupled Receptor Assay for human Serotonin, 5-Hydroxytryptamine Receptor 5A (5HT5A) (AID 2283251)
# Procedure, shortened: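 Membranes from HEK293 cells, radioligand binding read by filtration and scintillation after 1 h. Single-concentration duplicate testing at 25 uM, then concentration-response for actives; positive-direction fitting relative to DMSO.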
SMILES,AC50,outcome
CSc1ccc(Oc2ccc(S(N)(=O)=O)cc2CN(C)C)cc1C,7.53 µM (active),–
CCC(C)N(C)C(=O)c1cc2ccccc2c(-c2ccccc2Cl)n1 (stereo not drawn),15.9 µM (active),–
Cc1cc(Cc2ccc(N)c(C)c2)ccc1N,–,inactive
CN(C)CCCN1c2ccccc2Sc2ccc(Cl)cc21,1.35 µM (active),–
CC(=O)O[C@]1(C(C)=O)CC[C@H]2[C@@H]3C=C(Cl)C4=CC(=O)[C@@H]5C[C@@H]5[C@]4(C)[C@H]3CC[C@@]21C,–,inactive

# Target: guinea pig Opioid, Kappa 1 Receptor (OpiateK), OPRK1 (gene 100135587) (UniProt P41144)
# Sequence (P41144 whole entry, looked up): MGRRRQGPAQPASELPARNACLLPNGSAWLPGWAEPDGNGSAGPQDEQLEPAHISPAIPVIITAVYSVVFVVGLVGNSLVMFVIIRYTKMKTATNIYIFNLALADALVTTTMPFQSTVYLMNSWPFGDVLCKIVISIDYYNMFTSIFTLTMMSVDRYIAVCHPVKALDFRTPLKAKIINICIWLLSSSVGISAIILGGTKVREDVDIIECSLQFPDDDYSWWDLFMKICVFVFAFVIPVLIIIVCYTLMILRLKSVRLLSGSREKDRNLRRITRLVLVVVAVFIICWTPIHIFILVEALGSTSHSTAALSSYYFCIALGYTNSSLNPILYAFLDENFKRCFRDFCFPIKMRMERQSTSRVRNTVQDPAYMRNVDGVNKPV
# Assay: NVS_GPCR_gOpiateK: NovaScreen (NVS) G Protein-Coupled Receptor Assay for guinea pig Opioid, Kappa 1 Receptor (OpiateK) (AID 2283252);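 note: radioligand displacement from kappa opioid receptor in guinea pig cerebellar membranes; active means reduced radioligand binding relative to DMSO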
# Procedure, shortened: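 Cell-free tissue prep: guinea pig cerebellar membranes, radioligand displacement, 2 h incubation. Readout: filtration plus scintillation counting. Primary single-point 25 uM duplicate; actives retested in concentration series; DMSO negative control.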
SMILES,AC50,outcome
O=C1OC(c2ccc(O)cc2)(c2ccc(O)cc2)c2ccccc21,4.09 µM (active),–
CSc1ccc(Oc2ccc(S(N)(=O)=O)cc2CN(C)C)cc1C,13.5 µM (active),–
CCC(C)N(C)C(=O)c1cc2ccccc2c(-c2ccccc2Cl)n1 (stereo not drawn),1.91 µM (active),–
CCCCc1nc2cccnc2n1Cc1ccc(-c2ccccc2-c2nnn[nH]2)cc1,10 µM (active),–
CCc1cc(C2=C(C(=O)O)N(c3ccccc3C(F)(F)F)S(=O)(=O)c3ccccc32)cc2c1OCO2,–,inactive
CN(C)CCCN1c2ccccc2Sc2ccc(Cl)cc21,10.1 µM (active),–
O=Cc1ccccc1C=O,9.81 µM (active),–
O=C1CCCCC1,–,inactive
O=C(N[C@@H](c1ccccc1)[C@@H]1CCCCN1)c1cccc(C(F)(F)F)c1Cl,0.641 µM (active),–

# Target: human Adenosine A1 Receptor (AdoRA1), ADORA1 (gene 134) (UniProt P30542)
# Sequence (P30542 whole entry, looked up): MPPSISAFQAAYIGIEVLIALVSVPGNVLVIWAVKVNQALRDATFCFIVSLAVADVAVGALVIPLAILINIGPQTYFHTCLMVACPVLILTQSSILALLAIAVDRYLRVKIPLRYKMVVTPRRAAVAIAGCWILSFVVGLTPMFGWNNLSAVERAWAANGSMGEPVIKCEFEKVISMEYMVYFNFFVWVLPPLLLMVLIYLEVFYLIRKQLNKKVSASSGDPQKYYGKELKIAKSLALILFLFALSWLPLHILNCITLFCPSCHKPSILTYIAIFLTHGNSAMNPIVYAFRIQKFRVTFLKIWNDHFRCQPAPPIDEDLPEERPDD
# Assay: NVS_GPCR_hAdoRA1: NovaScreen (NVS) G Protein-Coupled Receptor Assay for human Adenosine A1 Receptor (AdoRA1) (AID 2283254)
# Procedure, shortened: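 Hum. cortical membranes + radioligand, cmpd 1 h; filtration, scintillation count. Readout = decrease vs DMSO. Primary 25 uM dup; hits → conc. series.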
SMILES,AC50,outcome
O=C1OC(c2ccc(O)cc2)(c2ccc(O)cc2)c2ccccc21,1.03 µM (active),–
CCC(C)N(C)C(=O)c1cc2ccccc2c(-c2ccccc2Cl)n1 (stereo not drawn),6.11 µM (active),–
C=CCCCCCCCCCCCC,–,inactive
